From PubChem BioAssay AID738 (SRMLSC, 2007)
The whole screen tested about 98,000 compounds, of which about 4,900 (5%) were called active. The list comes from a sample in which actives are over-represented; it also holds similar structures and randomly drawn compounds. A number with no mark means an inactive call. Rule as the data show it: active = inhibition above about 30%; inactive = the rest.

test: yeast control strain growth suppression – counter-screen for post-Golgi transport modulator project, primary screen (AID 738); conditions: efflux-deficient yeast background strain, growth absorbance A615, 16 h; at 10 µM; stronger effect = higher value

| Structure (SMILES) | inhibition |
| --- | --- |
| Cc1cc([N+](=O)[O-])c(-c2ccc(/C=N/n3cnnc3)o2)cc1Cl | 19.7% |
| Cc1c(NC(=O)/C=C/C(=O)O)cccc1[N+](=O)[O-] | 6.96% |
| CN(C)/C=C(\C#N)C(=O)c1cccnc1Oc1cccc(F)c1 | 10.6% |
| COC(=O)c1cc(C(=O)OC)cc(N2C(=O)CC(N3CCN(c4ccccc4)CC3)C2=O)c1 (stereo unspecified) | -1.95% |
| COc1cc(Cl)c(C)cc1NC(=O)CSc1nnc(-c2cccnc2)n1Cc1ccco1 | 3.14% |
| CS(=O)(=O)N1CCN(c2ccc(C(=O)NC3C4CC5CC(C4)CC3C5)cc2[N+](=O)[O-])CC1 (stereo unspecified) | -2.2% |
| c1ccc(CSc2ncnc3c2sc2nc(N4CCOCC4)c4c(c23)CCCC4)cc1 | 10.3% |
| Cn1nc(-c2ccccc2)c(-c2nc(-c3ccc(Cl)cc3)no2)c1Cl | -5.95% |
| CC(C)NC(=O)c1ccccc1S(=O)c1ccccc1C#N (stereo unspecified) | -5.45% |
| O=c1cc(C(F)(F)F)[nH]c(=O)n1C1CCCCC1 | 23.5% |
| COCCNc1nc(-n2nc(C)cc2C)nc2sc3c(c12)CCCC3 | 31.4% (active) |
| CCOC(=O)Cc1csc(NC(NC(=O)OCC)(C(F)(F)F)C(F)(F)F)n1 | -12.3% |
| CCOC(=O)C1(S(=O)(=O)c2ccc(Cl)cc2)CCN(Cc2ccccc2)CC1 | 4.55% |
| CC(C)CC(=O)N1CCC(O)(CS(=O)(=O)Cc2ccccc2)CC1 | 12.7% |
| CCS(=O)(=O)n1nc(-c2ccccc2)nc1SCc1ccccc1 | 31.2% (active) |
| CN(C)S(=O)(=O)c1ccc(N2CCCC2)c(C(=O)NCc2ccccc2)c1 | 4.17% |
| CCOc1c(Cl)cc(/C=N/O)cc1OC | -0.28% |
| Cc1ccc(/C=N/NC(=O)C(NC(=O)c2ccccc2)c2n[nH]c(=O)c3ccccc23)cc1 (stereo unspecified) | 13.9% |
| CCOc1cc(/C=N/O)cc(Br)c1OC | 9.73% |
| Cc1cc(C)c2nc(NC(=O)c3ccc4c(c3)OCO4)sc2c1 | 21.3% |
| CCOC(=O)C1(S(=O)(=O)c2ccccc2)CCN(Cc2ccccc2)CC1 | 4.95% |
| CCOC(=O)N1CCN(C(=O)c2ccc(S(=O)(=O)c3ccc(C)cc3)c(NC(C)=O)c2)CC1 | 7.81% |
| CN(C(=O)CSc1nnnn1-c1ccccc1)C1CCCCC1 | 38% (active) |
| N#C/C(=C1/CCCN1)c1ccccn1 | 3.25% |

| Structure (SMILES) | inhibition |
| --- | --- |
| CCn1c(C)nc2c1C(=O)c1ccccc1C2=O | 4.03% |
| COC(=O)Nc1c(C)n(C)n(-c2ccccc2)c1=O | 6.08% |
| Cc1ccnc(N2CCN(C(=O)CSc3nc4ccccc4nc3N3CCCCC3)CC2)c1 | 42.9% (active) |
| N#CC1=C(N)Oc2c(sc3ccccc23)C1c1ccco1 (stereo unspecified) | 13.9% |
| Cc1ccc(-c2nnc(C)c(N3CC(C)OC(C)C3)n2)cc1 (stereo unspecified) | 20.1% |
| COC(=O)c1[nH]c2cccc(C)c2c1NC(=O)CN1CCCc2ccccc21 | 19.7% |
| Cc1cc(C)cc(NC(=O)N2CCC(NC(=O)c3ccc(F)cc3)CC2)c1 | 37.4% (active) |
| Cc1c(Br)c([N+](=O)[O-])nn1C(C)C(=O)Nc1nccs1 (stereo unspecified) | 23.8% |
| O=C(C(c1ccccc1)c1ccccc1)N1CCN(CC(O)COc2ccccc2)CC1 (stereo unspecified) | 9.41% |
| COc1ccc(CC(=O)Nc2ccc(-c3nnc(-c4ccc(C)cc4)o3)cc2)cc1 | 5.16% |
| Clc1ccccc1SCc1nc2ccccc2[nH]1 | 9.02% |
| COc1ccc(NC(=O)C(NC(C)=O)C(=O)NCc2ccccc2Cl)cc1 (stereo unspecified) | 14% |
| c1ccc(CSc2nnc(-c3ccco3)c(-c3ccco3)n2)cc1 | 21.3% |
| Cc1ccccc1CS(=O)(=O)CC1(O)CCN(C(=O)c2cccc(C(F)(F)F)c2)CC1 | 4.49% |
| CN=C1S/C(=C\c2ccc(Sc3ccc(Cl)cc3)o2)C(=O)N1C | -6.09% |
| Cc1ccc(S(=O)(=O)N(C)CC(=O)N2CCc3ccccc32)cc1 | 2.58% |
| COc1cc(OC)cc(C(=O)NC2CCN(C(=O)N3c4ccccc4Sc4ccccc43)CC2)c1 | 4.32% |
| CC(=O)Nc1cccc(/C(C)=N/NC(=O)c2ccccc2Cl)c1 | 5.79% |
| COCC(=O)Nc1ccc(Br)cc1 | 36.8% (active) |
| COc1ccc(-c2nc3ccccc3n2CCC(C)C)cc1OC | 44.3% (active) |
| CCC(c1nnnn1C1CCCC1)N1CCN(C(=O)c2ccco2)CC1 (stereo unspecified) | 12.4% |
| CC(C)n1c(C(O)c2ccccc2)nc2ccccc21 (stereo unspecified) | 1.26% |
| COc1ccc(C(=O)CN(C(=O)c2ccc(Cl)cc2)N2C(=O)c3ccccc3C2=O)cc1 | -4.1% |
| Cn1c(=O)n(C)c2cc(/C=N/NC(=O)c3cccc(Br)c3)ccc21 | -10.6% |

| Structure (SMILES) | inhibition |
| --- | --- |
| Cc1ccc(S(=O)(=O)Nc2nc3ccccc3nc2N2CCc3ccccc3C2)cc1 | 19.2% |
| Cn1cccc1C1(C(F)(F)F)NCCNC1=O (stereo unspecified) | 48.1% (active) |
| Cc1nc(-c2ccccc2)sc1-c1nc(-c2ccccc2)ncc1S(=O)(=O)c1ccccc1 | 12% |
| CCNC(=S)Nc1cccc(Cl)c1C | 3.81% |
| COc1cc(OC)c(NC(=O)c2ccc(Br)o2)cc1Cl | 2.65% |
| CC1C/C(=N/NC(=O)c2cccs2)CC(C)(C)C1 (stereo unspecified) | 9.76% |
| CCOC(=O)c1[nH]c2ccc(OC)cc2c1NC(=O)CCN1CCN(Cc2ccccc2)CC1 | 1.92% |
| Clc1ccc(-n2nnnc2CN2CCCCC2)cc1Cl | -0.16% |
| N#Cc1nc(Cc2ccccc2)oc1NCCc1ccccc1 | 21.1% |
| O=C(CNC(=O)OCc1ccccc1)Oc1cc2oc(=O)cc(-c3ccccc3)c2cc1Cl | 34.6% (active) |
| CCCc1nc2ccccc2c(C(=O)OCc2nnc(-c3cc(OC)c(OC)c(OC)c3)o2)c1CC | 3.36% |
| NC(=O)N1CCCC1C(=O)Nc1ccc(Cl)c(Cl)c1 (stereo unspecified) | -1.15% |
| CCOC(=O)c1cc2ccccc2nc1C | 3.8% |
| Cc1[nH]n(-c2ccccc2)c(=O)c1CCOC(=O)c1ccc(C(F)(F)F)cc1 | 33.5% (active) |
| COc1ccccc1N1CCN(Cc2nnnn2CCc2ccccc2)CC1 | 7.81% |
| CCOC(=O)N1CCN(C(=O)Cc2ccc(-n3c(=S)[nH]c4ccccc4c3=O)cc2)CC1 | -2.12% |
| COc1ccc(C(=O)Nc2ncc3c(n2)-c2ccccc2CC3)cc1 | -6.73% |
| c1ccc2c(C[n+]3csc4ccccc43)cccc2c1 | 9.79% |
| O=C(O)/C=C/C(=O)Nc1ccc(F)cc1F | 11.5% |
| FC(F)(F)c1nc2ccccc2nc1N/N=C/c1ccc(Cl)cc1 | -2.3% |
| O=c1onc(-c2cccs2)n1Cc1ccccc1 | 2.85% |
| CSc1ccc(-c2c(C#N)c(N)nc3c2c(C)nn3-c2ccccc2)cc1 | 2.79% |
| CCOc1ccc(Nc2nc(Cc3nnc(SCC(=O)NC4CCCC4)n3C)cs2)cc1 | 5.32% |
| Cc1ccc(SCc2cc(=O)[nH]c(N3CCCCC3)n2)cc1 | 7.96% |

| Structure (SMILES) | inhibition |
| --- | --- |
| Cn1c(=O)n(C)c2cc(S(=O)(=O)N3CCCc4ccccc43)ccc21 | -3.51% |
| CCOc1ccc(NC(=O)CCS(=O)(=O)c2cccc3nsnc23)cc1 | 32.5% (active) |
| O=C(Nc1ccc(Br)cc1)C1CCC(=O)N1Cc1ccccc1Cl (stereo unspecified) | -0.46% |
| Cc1cc(OCCOc2cccc3cccnc23)c(C)cc1Cl | 7.3% |
| O=C(Nc1ccc2sc3ccccc3c(=O)c2c1)c1ccccc1Cl | -1.51% |
| Cc1ccc2c(c1)c1ncnc(N3CCc4ccccc4C3)c1n2C | 30% (active) |
| CC(=O)OCc1cc2cc(C)ccc2[nH]c1=O | -5.13% |
| O=C(c1cc(-c2ccc(O)cc2)on1)N1CCCc2ccccc21 | 23.4% |
| O=C(Nc1ccc(Cl)cc1)N1CCc2[nH]c3ccccc3c2C1 | 36.5% (active) |
| CCN(CC)S(=O)(=O)c1ccc2nc(COC(=O)c3n[nH]c4ccccc34)[nH]c2c1 | 7.74% |
| CCOC(=O)CSC1=C(C#N)C(c2sccc2C)CC(=O)N1 (stereo unspecified) | 11.5% |
| CCCc1cc(-c2n[nH]c(=S)n2Cc2ccccc2)cs1 | 37.9% (active) |
| CCOC(=O)N1CCN(C(=O)c2ccc3c(c2)N(Cc2ccc(C)cc2)CCS3)CC1 | 34.6% (active) |
| Cc1cc(C)nc(NC(=O)C(C)N2C(=O)c3ccccc3C2=O)n1 (stereo unspecified) | -0.16% |
| Cc1ccc(NC(=S)NC(=O)c2ccc(-c3ccccc3)cc2)c(C)c1 | 0.3% |
| N/C(=N\OC(=O)c1cc(-c2ccccc2)nc2ccccc12)c1ccncc1 | 13.9% |
| Cc1cc2cc(CN(Cc3cccs3)Cc3nnnn3CC3CCCO3)c(=O)[nH]c2cc1C (stereo unspecified) | 37.9% (active) |
| Cn1c(C(=O)NCCCN2CCN(c3cccc(Cl)c3)CC2)cc2c(=O)n(C)c3ccccc3c21 | 95.8% (active) |
| CC(c1ccco1)N(C(=O)Nc1ccccc1)C1CCCCC1 (stereo unspecified) | 34.8% (active) |
| O=C1OC(c2ccc(Cl)cc2)=N/C1=C\c1cccnc1 | -10.4% |
| COc1ccc(-c2noc(CSc3ccc(C)cc3)n2)cc1 | 4.57% |
| CC(C)Cn1c(CN(Cc2ccccc2)Cc2ccccc2)nc2c1c(=O)n(C)c(=O)n2C | 33.1% (active) |
| CCOC(=O)c1cnc(-c2ccccc2)nc1Oc1ccc(C)cc1 | 4.35% |
| Cc1cccc(C(=O)Nc2ccc(C(=O)/C=C/c3cccs3)cc2)c1 | 3.4% |
